A selection: hits, their analogues and other compounds. The true share with any hit is near 3.4%.
GPR151 activ: human GPR151 activation. Q8TDV0. PathHunter beta-arrestin GPR151 cells, luminescence. activation, % at 11.2 µM. 1% of 650,000 active; in the data active = activation above about 4.9%;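 also: 0% = median of compound wells and 100% = cells with positive control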
TEAD-YAP inh: TEAD-YAP interaction inhibition | HEK-TIYL cells, TEAD-Gal4/YAP UAS-luciferase luminescence | inhibition, % at 9.12 µM | 1.4% of 640,000 active | AID 1259422; in the data active = inhibition above about 32%;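 also: 0% = median of test compound wells and 100% = reference inhibitor wells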
MITF inh: human MITF inhibition, primary screen; O75030; AlphaScreen MITF homodimerization, bead proximity signal; inhibition, % at 2.6 µM; 0.91% of 650,000 active; AID 1259374; in the data active = inhibition above about 50%;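 also: 0% = vehicle wells with protein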
FBW7 act: activators of human E3 ligase FBW7 | Q969H0 | AlphaScreen FBW7–phospho-cyclin E peptide binding, activator screen | normalized activity (activation), % at 26.1 µM | 0.13% of 650,000 active | AID 1259310; in the data active = normalized activity above about 1.9%;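 also: purified mutant Fbw7 with reduced substrate affinity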
Target sequence (Q969H0 whole entry, looked up): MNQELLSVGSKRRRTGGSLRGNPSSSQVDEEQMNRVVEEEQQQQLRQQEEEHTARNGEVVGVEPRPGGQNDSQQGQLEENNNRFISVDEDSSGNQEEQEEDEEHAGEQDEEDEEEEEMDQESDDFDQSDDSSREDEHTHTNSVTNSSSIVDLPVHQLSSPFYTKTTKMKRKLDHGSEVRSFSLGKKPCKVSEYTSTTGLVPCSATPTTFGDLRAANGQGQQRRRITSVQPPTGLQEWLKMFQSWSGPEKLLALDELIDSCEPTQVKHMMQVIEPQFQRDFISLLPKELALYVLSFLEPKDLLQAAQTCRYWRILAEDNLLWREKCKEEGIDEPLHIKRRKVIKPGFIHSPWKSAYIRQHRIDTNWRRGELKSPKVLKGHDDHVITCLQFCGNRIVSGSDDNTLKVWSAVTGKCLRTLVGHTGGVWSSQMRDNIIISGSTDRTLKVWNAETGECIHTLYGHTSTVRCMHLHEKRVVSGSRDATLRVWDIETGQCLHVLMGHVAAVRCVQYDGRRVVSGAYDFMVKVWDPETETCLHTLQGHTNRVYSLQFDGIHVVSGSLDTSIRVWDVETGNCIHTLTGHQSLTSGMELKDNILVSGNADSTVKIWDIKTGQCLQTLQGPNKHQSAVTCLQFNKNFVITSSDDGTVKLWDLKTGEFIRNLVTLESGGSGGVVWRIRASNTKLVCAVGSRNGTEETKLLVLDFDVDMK
MITF confirm: human MITF inhibition, confirmation | shares compounds with MITF inh | AlphaScreen MITF homodimerization, biotin/His-MITF beads | inhibition, % at 2.6 µM | 16% of 4,700 active | AID 1259372;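 active = inhibition above a cutoff derived from the DMSO control wells, cut at about 28% in these data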;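 also: 0% = MITF dimer wells with DMSO only; inhibitors lower the bead chemiluminescence by keeping MITF from dimerizing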
AlphaScreen intf2: counter-screen: compounds optically interfering with AlphaScreen; shares compounds with MITF inh; LysRS AlphaScreen counterscreen, signal interference, triplicate; inhibition, % at 2.6 µM; 7.6% of 4,700 active; AID 1259376;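 active = inhibition above a cutoff derived from the DMSO control wells, cut at about 30% in these data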
* hit, by the source's call; x = no result shown.

SMILES	GPR151 activ	TEAD-YAP inh	MITF inh	FBW7 act	MITF confirm	AlphaScreen intf2
CC1CCCC(N2CCN(C(=O)c3cccs3)CC2)C1 (configuration not stated)	-0.1	3.2	53.5*	0.5	-5.7	-1.6
CCN(C(=O)Cn1ncc2c1-c1cc(C)ccc1OC2)c1cc(OC)ccc1OC	2.9	10.2	70.5*	0.2	5.5	18.2
S=C(NCC1CCCO1)Nc1ccc(I)cc1 (configuration not stated)	1.9	-45.1	1.4	-0.1	x	x
Fc1ccc(-c2cc(NCCCn3ccnc3)nc(-c3ccccc3)n2)cc1	-1.5	7.2	55.2*	-0.7	33.9*	42.0*
O=C(Nc1ccc([N+](=O)[O-])cc1[N+](=O)[O-])c1ccccc1	0.4	-1.7	18.6	-0.1	x	x
CN1CCN(C2CCN(C(=O)c3ccc(-c4ccccc4)cc3)CC2)CC1	0.0	-4.2	69.0*	0.2	-0.9	0.5
CCc1n[nH]c(=S)n1/N=C/c1ccc(F)cc1	-0.5	-9.3	4.4	0.2	x	x
Oc1c(C(c2ccccn2)N2CCN(c3ccc(F)cc3)CC2)cc(Cl)c2cccnc12 (configuration not stated)	0.1	-2.2	25.5	-0.5	x	x
Nc1c(C(=O)c2ccc(Br)cc2)sc2nc(-c3cccnc3)ccc12	-0.4	-2.6	15.0	0.7	x	x
CCOC(=O)C1=C(C)NC2=C(C(=O)C(C(=O)OCC)C(c3ccc(OC)cc3)C2)C1c1ccccc1Cl (configuration not stated)	1.0	7.9	-1.6	0.2	x	x
COc1cc(OC)c(OC)cc1CN1CCN(Cc2cccc(Br)c2)CC1	0.5	13.4	73.2*	-0.2	11.4	21.5
O=C(COc1ccc(Cl)cc1Cl)Nc1ccc(NC(=O)c2ccco2)c(Cl)c1	0.2	-17.0	-2.1	0.0	x	x
COc1ccccc1-c1c(C(F)(F)F)oc2cc(OC(=O)C(C)C)ccc2c1=O	-0.1	6.9	12.3	0.3	x	x
CCOc1ccc(NC(=O)CNC(=O)c2nn(-c3ccc(OC)c(OC)c3)c(=O)c3ccccc23)cc1	1.3	6.1	-1.2	-0.1	x	x
Cc1cccc(-n2c(CNC(=O)c3cccs3)nnc2SCC(=O)N2N=C(c3cccs3)CC2c2ccc(F)cc2)c1 (configuration not stated)	-0.9	7.4	-2.8	0.0	x	x
CCOC(=O)C1=C(C)N=c2s/c(=C\c3cn(Cc4ccccc4Cl)c4ccccc34)c(=O)n2C1c1ccc2c(c1)OCO2 (configuration not stated)	0.7	-2.8	3.0	0.2	x	x
O=C(c1ccc(F)cc1)N1CCN(Cc2ccc(F)cc2)CC1	-1.9	4.9	52.0*	0.1	-4.5	1.0
CC1C=CCC2C(=O)N(c3ccc([N+](=O)[O-])cc3)C(=O)C12 (configuration not stated)	1.6	0.2	5.4	-0.3	x	x
COc1cc(CN2CCN(S(C)(=O)=O)CC2)ccc1OCc1ccccc1	1.6	6.0	54.4*	0.1	1.5	10.6
CC(NC(=O)c1ccccc1)C(=O)N=Nc1c(O)[nH]c2ccc([N+](=O)[O-])cc12 (configuration not stated)	0.7	-17.8	3.6	-0.1	x	x
CC(c1ccccn1)N(CCN(C)C)C(=S)Nc1cccc(F)c1 (configuration not stated)	2.4	4.5	87.5*	-1.6	42.5*	95.9*
Cc1cccc(-n2nc([N+](=O)[O-])c(=Nc3ccc(F)cc3)n2O)c1	-0.6	-14.9	72.2*	-0.2	8.8	6.2
O=C(CSc1nnc2ccc(-c3cccnc3)nn12)N1CCCC1	-1.2	-8.9	-1.5	0.2	x	x
COc1cccc(/C=N/NC(=O)c2nnn(-c3nonc3N)c2-c2ccccc2)c1O	-0.6	15.3	18.4	-0.1	x	x
O=C(O)CCCC[C@@H]1SC[C@@H]2NC(=O)N[C@@H]21	-0.2	x	121.6*	-0.6	123.9*	100.3*
SMILES	GPR151 activ	TEAD-YAP inh	MITF inh	FBW7 act	MITF confirm	AlphaScreen intf2
COc1cc(/C=C2\NC(=S)N(C3CCCCC3)C2=O)cc(OC)c1OC	0.5	0.4	-4.1	-0.1	x	x
COC(=O)C(N)CSC1CCCCO1 (configuration not stated)	-0.6	0.1	55.6*	0.1	8.7	17.9
C=CCc1cccc(Cl)c1OCCCN1CCNCC1	-0.4	-4.6	53.3*	-0.1	6.5	7.2
Cc1ccc(S(=O)(=O)N2CCN(Cc3cccnc3)CC2)cc1	0.0	-6.8	83.1*	0.2	6.9	7.5
O=C(CCNc1c(N2CCCC2)c(=O)c1=O)Nc1ccc(F)c(Cl)c1	2.3	10.9	-1.1	0.0	x	x
CCOC(=O)C1=CN(c2ccc(OCC)cc2)C=C(C(=O)OCC)C1c1ccccc1OC	1.7	4.3	-7.5	0.2	x	x
Fc1ccc(-c2cc(NCCCn3ccnc3)nc(-c3ccccn3)n2)cc1	-0.8	4.9	55.8*	-1.0	23.6	61.9*
CCOc1ccc(NC(=O)C2CCCN(S(=O)(=O)c3c(C)[nH]c(=O)[nH]c3=O)C2)cc1 (configuration not stated)	0.8	5.8	-4.4	0.6	x	x
CC(=O)Nc1cccc2c1C(=O)c1cccc(NC(C)=O)c1C2=O	-1.1	3.5	-9.1	0.3	x	x
FC1(F)Oc2ccc(Nc3nccc(-c4cncc(N5CCOCC5)c4)n3)cc2O1	-1.8	-2.6	22.5	0.5	x	x
O=C(c1cccnc1)N1CCN(Cc2cccc(Cl)c2)CC1	2.1	-3.0	64.9*	0.0	-5.9	9.3
COc1ccc(C(C)=O)cc1CSc1nc(NC2CCCCC2)c2ccccc2n1	1.4	-2.0	80.3*	0.0	0.2	-0.5
COc1ccc(C2=NN(C(=O)CCCC(=O)O)C(c3cccc(OC)c3OC)C2)cc1 (configuration not stated)	-0.9	-6.5	7.1	0.3	x	x
COc1cccc(CC(C2CCN(C(=O)CSC)CC2)N(C)Cc2ccccn2)c1 (configuration not stated)	0.1	4.8	52.2*	0.1	15.3	33.6*
CCOc1ccc(OCCCNC(C)(C)C)cc1	-1.1	1.9	69.4*	-0.1	5.9	7.5
CCOC(=O)C1CCN(Cc2nc3ccc(Cl)cc3n2CCO)CC1	0.6	-3.1	72.2*	-0.2	7.6	13.6
O=[N+]([O-])c1cc(CN2CCOCC2)c2cccnc2c1O	-1.4	13.2	106.1*	-0.2	107.4*	99.1*
O=C1C(=O)N(CC2CCCO2)C(c2ccc(Cl)cc2)/C1=C(/O)c1ccccc1 (configuration not stated)	-1.3	0.1	5.8	0.1	x	x
Cc1ncn(-c2ccc(Nc3ncc4cccc(-c5cncnc5)c4n3)cc2)n1	-1.6	-22.6	6.2	-0.3	x	x
O=C(NCc1cccnc1)c1ccc2nc(NCCN3CCOCC3)sc2c1	-0.9	-0.7	7.9	-0.1	x	x
CC(C)CC(=O)N1CCN(Cc2ccccc2[N+](=O)[O-])CC1	0.4	-10.4	56.2*	0.1	11.3	23.6
COc1ccccc1CN1CCN(C2CCCCC2)CC1	-0.7	-0.6	70.4*	0.0	-5.1	-4.4
CC(C)(C)C(=O)COC(=O)c1cccc(S(=O)(=O)N2CCCC2)c1	1.4	2.8	3.8	0.0	x	x
CN(CCOc1ccccc1)Cc1nc2ccc(Cl)cc2n1CCO	-0.1	-0.8	77.6*	-0.1	17.7	16.6
COc1ccc(-n2c(C)nc3cc(C(=O)NCCc4ccc(OC)c(OC)c4)ccc32)cc1	-0.5	-19.6	-26.2	0.1	x	x

High-throughput results (PubChem)
